High-throughput results from PubChem.
In the library only some 5.1% were active in any assay of this set; here they are far more common.
KCC2 mod: modulators of human KCC2 chloride dependent transport. 2.2% of 190,000 active. KCC2 cells, thallium flux FluoZin-2 fluorescence. B-score of Tl+ flux slope (higher = more flux/activation; lower = inhibition) at 10 µM. AID 1456;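 active = thallium flux slope and its plate-corrected score both differing from the plate sample mean at a set confidence after two filtering rounds, in either direction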;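 note: slope of fluorescence scaled to starting intensity during 10 to 20 s after thallium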
RAM network inh: blocks the yeast RAM network | AID 868 | inhibition, % at 50 µM | S. cerevisiae dse1pr::URA3 reporter, 5-FOA growth OD615, 2 d; analog-sensitive cbk1-as2 kinase mutant strain | 1.8% of 190,000 active;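 active = inhibition above a set limit, 3 SD over mean compound inhibition, cut at about 8.4% in these data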;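 note: 0% = DMSO-only wells with no growth and 100% = 10 µM 1-NA-PP1 full growth; inhibition rescues growth on 5-FOA so higher OD means more RAM inhibition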
ROMK primary: modulates human ROMK potassium channel activity; P48048; Tet-inducible ROMK, thallium flux fluorescence; actives lie on both sides; B-score at 10 µM; 2% of 130,000 active; AID 1918;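 active = signal ratio slope over the read window, or its plate-corrected B-score, at least 3 SD from the plate mean, either direction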;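 note: B-score of the F/F0 ratio slope over 7 to 12 s after thallium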
S1P4 antagonist: blocks the human S1P4 receptor. AID 1510. S1P4-expressing cells, antagonist mode, reporter read-out. inhibition, % at 4.98 µM. 0.26% of 220,000 active. O95977; in the data active = inhibition above about 29%;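 note: 0% = wells stimulated with agonist and 100% = vehicle wells without agonist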
S1P4 agonist: human S1P4 receptor agonism; S1P4-expressing cell line, agonist reporter assay; activation, % at 4.98 µM; 0.35% of 220,000 active; AID 1509; in the data active = activation above about 11%;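 note: 0% = DMSO vehicle and 100% = reference agonist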
S1P3 antagonist: blocks the human S1P3 receptor. Q99500. CHO S1P3 NFAT-BLA reporter, FRET fluorescence, antagonist mode. inhibition, % at 4.98 µM. 0.27% of 170,000 active. AID 485;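 active = inhibition above the plate cutoff, the mean inhibition of test wells on that plate plus 3 SD, cut at about 28% in these data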;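 note: cells challenged with S1P at its EC80 of 0.8 µM; blue over green emission ratio from cleaved BLA substrate after 4 h stimulation; 0% = S1P-stimulated wells and 100% = unstimulated DMSO-only wells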
Target sequence (Q99500 whole entry, looked up): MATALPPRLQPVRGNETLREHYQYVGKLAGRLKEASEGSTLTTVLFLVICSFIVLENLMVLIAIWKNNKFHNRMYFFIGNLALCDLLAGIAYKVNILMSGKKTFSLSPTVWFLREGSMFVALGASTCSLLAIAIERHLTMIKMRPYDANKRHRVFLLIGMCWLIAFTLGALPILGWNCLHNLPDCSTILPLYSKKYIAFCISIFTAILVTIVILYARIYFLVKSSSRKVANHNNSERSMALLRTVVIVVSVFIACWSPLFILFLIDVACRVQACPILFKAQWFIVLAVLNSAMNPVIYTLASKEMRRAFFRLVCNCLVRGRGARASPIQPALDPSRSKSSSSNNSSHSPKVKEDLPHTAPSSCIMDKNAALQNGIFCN
* = called active by the depositor; nt = not tested or not shown.

SMILES	KCC2 mod	RAM network inh	ROMK primary	S1P4 antagonist	S1P4 agonist	S1P3 antagonist
O=C(COC(=O)c1ccccc1Nc1ccccc1)c1ccccc1	-0.604	9.8*	-0.645	-3.0	-0.7	nt
CCc1ccc(-c2ccc(C(=O)C(F)(F)F)[nH]2)cc1	nt	1.4	nt	-23.4	-1.6	nt
Nn1c(=O)c2ccccc2n2c(SCc3ccc(C(F)(F)F)cc3)nnc12	-0.986	8.6*	0.185	-11.5	-3.6	nt
CCc1c(O)c(/C(C)=N\O)c(=O)n(-c2ccccc2)c1-c1ccccc1	0	5.0	0.158	6.6	-0.6	1.2
O=S(=O)(Nc1ccc(C(F)(F)F)cn1)c1ccccc1	0.287	nt	nt	24.6	-1.1	-6.8
Cc1sc(NC(=O)c2ccco2)c(CN2CCN(c3ccccn3)CC2)c1C	-1.87	0.0	nt	-11.1	1.6	64.5*
Cc1ccccc1Cn1cc(S(=O)(=O)CC(=O)Nc2nccs2)c2ccccc21	-0.482	8.4*	nt	23.1	-0.7	nt
CCc1nc(SCC(=O)Nc2ccc(N(C)C)cc2)c2ccccc2n1	-0.332	nt	0.698	-9.3	0.3	-0.2
O=C(NC(=S)Nc1cccc(Cl)c1N1CCOCC1)c1cccs1	3.47	3.2	-0.415	3.3	-0.2	5.9
O=C(CSc1nncs1)Nc1ccc(Cl)cn1	-0.375	1.9	-0.0268	-14.9	1.5	-6.9
COc1ccc(Cl)cc1Nc1nc(-c2sc(NC(=O)c3ccco3)nc2C)cs1	-0.00589	5.6	nt	-10.8	1.9	nt
N#C/C(=N\Nc1cccc([N+](=O)[O-])c1)C(=O)c1ccc(Br)cc1	-6.8*	7.1	3.11*	23.4	-1.1	-14.1
CCN(CC)S(=O)(=O)c1cccc(NC(=O)c2ccc(Br)cc2)c1	-0.198	9.7*	-1.09	-10.7	-0.7	-20.2
COc1ccc(C2C3=C(CC(C)(C)CC3=O)Nc3c2c(=O)[nH]c(=O)n3Cc2ccccc2)cc1 (centres undefined)	-1.61	9.5*	nt	2.1	1.5	6.7
Cc1cc(N2C(=O)C3CC=CC(C)C3C2=O)no1 (centres undefined)	-0.349	-0.4	1.3	-2.0	1.5	nt
Cc1ccc(OCC(=O)NC(=S)Nc2cccc(C)n2)cc1	8.41*	0.3	0.245	-28.5	0.7	-14.1
CCOc1ccc(Cc2c(Cl)nc(SC)nc2OC)cc1	0.112	9.4*	nt	-12.7	2.0	nt
Cc1ccc(C2=NNC(c3ccc(Cl)cc3)=Nc3ccccc32)o1	0.33	2.3	-0.696	-16.7	0.2	0.2
CCN(CC)S(=O)(=O)c1cc(NC(=O)CCNC(=O)c2ccccc2Cl)ccc1C	-0.135	1.6	0.758	-3.4	3.6	-13.8
Cc1cc(C)c2c3c(sc2n1)C(=O)N(c1ccccc1)CC(=O)N3	1.98	nt	nt	-5.2	1.4	-3.1
CC(C)(C)NC(=O)CSCc1ccc(Br)cc1	-0.28	1.4	-0.0543	6.2	-0.1	-8.9
CCNc1nc(ON=C(C)C)nc(N(C)C)n1	-0.158	0.0	-0.0565	-18.7	0.8	2.0
CC1=NCCN1S(=O)(=O)c1ccccc1[N+](=O)[O-]	0.618	3.1	0.894	5.1	0.7	-20.5
CCOc1cc(C2/C(=C(/O)c3ccc(OC(C)C)cc3)C(=O)C(=O)N2CCCOC)ccc1O (centres undefined)	-0.856	8.5*	nt	-65.5	-2.7	-14.1
C=CCn1c(C(CC(C)C)CC(C)O)n[nH]c1=S (centres undefined)	0.497	2.3	nt	-9.0	1.0	-1.4
SMILES	KCC2 mod	RAM network inh	ROMK primary	S1P4 antagonist	S1P4 agonist	S1P3 antagonist
Cc1ccc(F)cc1NC(=O)CSc1ncccn1	-0.313	-1.0	0.0123	-2.7	-0.5	-11.3
O=C(CCCn1c(=S)[nH]c2cc3c(cc2c1=O)OCO3)NCc1ccco1	-0.0102	3.1	-0.852	-8.5	1.6	6.5
C1CN(c2nc3nonc3nc2N2CCOCC2)CCO1	nt	nt	nt	nt	nt	-23.0
Cc1cc(SCC(=O)c2cc3ccccc3o2)nc2ccccc12	0.278	11.0*	nt	4.0	-0.3	nt
CCN(c1ccccc1)S(=O)(=O)c1cc(NC(=O)CSc2n[nH]c(=O)[nH]c2=O)ccc1Cl	-0.23	nt	nt	13.8	0.1	2.5
O=C(Nc1nc(-c2ccccc2)c(C(=O)c2ccccc2)s1)c1ccc(S(=O)(=O)N2CCCC2)cc1	0.00187	6.6	nt	-7.9	2.6	-16.4
COc1cc(S(=O)(=O)n2nnc3ccccc32)c(OC)cc1Cl	-0.187	1.0	-2.31*	0.9	-1.2	-7.0
O=C(COC(=O)C(Cc1ccccc1)NC(=O)c1ccc(Cl)cc1)c1ccc(Cl)cc1 (centres undefined)	-0.718	9.1*	0.248	-16.5	-0.5	3.8
Cc1ccc(O)c(C(=O)c2cc(C(=O)NCCc3ccccc3)c(=O)n(CCc3ccccc3)c2)c1	-0.6	8.9*	-0.388	-14.2	0.1	-5.6
O=C(CSc1nc2[nH]ncc2c(=O)n1-c1ccccc1Br)NCc1ccco1	-0.151	4.2	nt	-10.6	-0.7	82.8*
COc1cccc(-c2nnc(NC(=O)c3ccc(Cl)s3)o2)c1	151*	-0.3	1.94*	-5.7	0.5	-7.8
CC(C(=O)Nc1ccccc1Sc1ccccc1)N(c1ccccc1)S(C)(=O)=O (centres undefined)	nt	8.4*	nt	-16.9	0.0	nt
Clc1cccc(Cl)c1CSc1nnc(/C=C/c2ccccc2)o1	-0.606	10.7*	nt	10.4	-1.5	nt
CC(C)CN(CCCNC(=O)CN1C(=O)COc2ccc(S(=O)(=O)N3CCCC3)cc21)CC(C)C	-0.172	1.7	-1.47	3.3	-0.7	2.9
CC(Sc1nnc(-c2cccs2)n1-c1ccccc1)C(=O)NCc1ccc2c(c1)OCO2 (centres undefined)	-0.881	0.7	0.159	-2.2	-2.7	nt
COc1cc(C2C(C#N)=C(N)Oc3cc(O)ccc32)cc(OC)c1OC (centres undefined)	-1.59	1.5	nt	-8.1	-0.7	nt
CC1=NOC(=O)/C1=C\c1ccc(-c2ccc(Br)cc2)o1	-0.275	6.1	-0.754	6.4	1.3	-19.8
C[C@@H](C(=O)Nc1ccc2ccccc2c1)[C@H]1C[C@]1(C)[C@H](NC(=O)OCc1ccccc1)c1ccccc1	-0.482	3.1	-0.117	14.3	2.1	32.1*
Cc1ccc(C(=O)CSc2nnc(COc3cccc(C)c3)o2)cc1	nt	9.9*	nt	-17.3	-1.6	-11.9
CC1=NOC(=O)/C1=C/c1ccc(-c2ccc(Cl)cc2)o1	nt	3.2	-2.72*	-12.3	-1.6	nt
Cc1ccc(C(=O)NCC(=O)OCC(=O)Nc2cc(C)c(C)cc2[N+](=O)[O-])cc1	-2	1.9	0.0205	-28.9	1.1	-15.0
O=C(O)/C=C/C(=O)Nc1ccc(Oc2ncnc3cc(Cl)ccc23)nc1	0.269	nt	-0.119	-2.3	-2.0	-1.0
CCOc1ccccc1N1CCN(C(=S)NC(=O)C23CC4CC(CC(C4)C2)C3)CC1	4.75*	0.1	nt	-8.1	2.6	-14.9
COc1c(OC)c(O)c2c(=O)c(O)c(-c3ccccc3)oc2c1OC	51.6*	3.1	nt	-28.3	0.3	-3.5
O=C(NC(=S)N(CCCCO)C1CCCCC1)c1sc2ccccc2c1Cl	nt	-0.9	3.15*	10.8	-1.5	nt
CC(O)CNCCCOc1ccccc1OCc1ccccc1 (centres undefined)	0.948	2.8	0.0443	-0.8	0.2	-14.1
